Assay results: PubChem BioAssay
Calls of active or inactive are those of the source.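 Rule for the calls, unless noted: active = inhibition above 20% together with a positive visual image hit; inconclusive = visual image hit but inhibition not above 20%; inactive = no visual image hit.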

Experiments:
[1] = inhibitors of TNFa-induced NFkB p65 translocation, primary screen, imaging, HUVEC, MLSMR starter and 10KST1 sets (AID 438); settings: HUVEC TNFa-induced p65 nuclear translocation; cell count: measured here: nuclei count (cytotoxicity indicator), at 2.08 µM; inhibition: at 2 µM, stronger effect = higher value, 0% TNFa-plus-vehicle, 100% no-TNFa wells;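 note: compound added about 3h40 before a 20 min TNFalpha stimulation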;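 for inhibition: signal is the nuclear over cytoplasmic p65 intensity ratio per well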
[2] = reduction of polyQ htt aggregates in cells – imaging, exon1htt(103Q)mCFP cells, high-content imaging, primary screen (AID 483;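 active = visual image review flags a hit and inhibition of aggregation exceeds 20%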;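 note: compound exposure lasted 3 days before fixation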;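 for nuclei count: percent of the per-plate median nuclei count of sample wells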); settings: exon1htt(103Q)mCFP cell line, aggregate imaging, at 2 µM; inhibition of aggregation: stronger effect = higher value; nuclei count: measured here: cell count, toxicity
[3] = endothelial E-selectin expression blockers – imaging, HUVEC, immunofluorescence, MLSMR starter and 10KST1 sets, primary screen (AID 487;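 active = visually confirmed hit in the image check and inhibition above 20%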;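 for inhibition: signal is fraction of cell area covered by stained E-selectin grains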;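 for nuclei count: 100% = median nuclei count of all wells on the same plate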); settings: HUVEC TNFalpha-induced E-selectin immunofluorescence imaging, at 2 µM; inhibition: stronger effect = higher value; nuclei count: measured here: cell number, toxicity
[4] = molecular target: Voltage-gated potassium channel subunit beta-2 (Rattus norvegicus) (UniProt P62483); assay: inhibitors of rat Kvbeta2 reductase activity – biochemical, NADPH fluorescence, primary screen (AID 622;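 active = fluorescence slope higher than the sample average by over 3 SD, cut at about -0.22 in these data, passing the limit was not always enough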;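 note: slope of raw intensity against log time taken from 70 to 1610 s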); settings: recombinant KvBeta, 4-cyanobenzaldehyde reduction, at 10 µM, stronger effect = higher value
Voltage-gated potassium channel subunit beta-2 (Rattus norvegicus), sequence (P62483 whole entry, looked up): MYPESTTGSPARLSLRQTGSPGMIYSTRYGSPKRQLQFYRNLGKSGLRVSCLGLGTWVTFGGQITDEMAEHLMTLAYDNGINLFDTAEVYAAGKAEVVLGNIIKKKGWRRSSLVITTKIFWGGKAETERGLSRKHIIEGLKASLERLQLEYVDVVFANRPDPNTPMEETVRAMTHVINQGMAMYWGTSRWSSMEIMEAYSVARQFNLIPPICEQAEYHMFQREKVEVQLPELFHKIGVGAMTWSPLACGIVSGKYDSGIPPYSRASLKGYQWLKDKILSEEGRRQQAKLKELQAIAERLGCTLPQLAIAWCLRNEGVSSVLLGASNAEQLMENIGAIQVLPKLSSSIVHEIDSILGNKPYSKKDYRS

[5] = molecular target: Voltage-gated potassium channel subunit beta-2 (Rattus norvegicus) (UniProt P62483); assay: enhancers of rat Kvbeta2 NADPH turnover – biochemical, NADPH fluorescence, primary screen (AID 623;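 active = NADPH fluorescence slope more negative than the mean of all samples by about 3 SD, 99.7% confidence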;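 note: fluorescence intensity change per second fitted from 20 to 320 s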); settings: Recombinant KvBeta, NADPH fluorescence decrease slope, 10 min; at 10 µM; stronger effect = lower value
[6] = molecular target: Alpha-2C adrenergic receptor (Homo sapiens) (UniProt P18825); assay: compounds altering alpha2C-coupled GIRK flux – cell-based, HEK293 alpha2C/GIRK1/2, thallium flux, primary screen (AID 624;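 active = fluorescence slope after compound addition differing from the mean of all screened samples at 99.7% confidence, in either direction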;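 note: slope of fluorescence ratio to pre-addition baseline per second over 15 to 24 s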); settings: thallium flux BTC fluorescence, at 10 µM, actives lie on both sides
Alpha-2C adrenergic receptor (Homo sapiens), sequence (P18825 whole entry, looked up): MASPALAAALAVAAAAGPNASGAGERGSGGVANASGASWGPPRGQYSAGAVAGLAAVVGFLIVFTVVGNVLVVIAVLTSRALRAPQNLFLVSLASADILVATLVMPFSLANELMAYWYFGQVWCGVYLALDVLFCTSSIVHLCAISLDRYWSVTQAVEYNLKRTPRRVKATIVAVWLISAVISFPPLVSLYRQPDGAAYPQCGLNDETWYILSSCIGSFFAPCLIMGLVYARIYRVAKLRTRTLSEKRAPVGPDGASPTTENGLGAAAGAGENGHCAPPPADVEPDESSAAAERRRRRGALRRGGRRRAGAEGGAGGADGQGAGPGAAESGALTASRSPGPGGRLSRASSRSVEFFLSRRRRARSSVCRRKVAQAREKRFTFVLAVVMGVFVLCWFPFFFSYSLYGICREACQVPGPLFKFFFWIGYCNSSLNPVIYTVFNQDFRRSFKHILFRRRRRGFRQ

[7] = blockers of RIG-like receptor reporter activation – cell-based, Sendai virus stimulus, luciferase, 10K MLSCN set, TLR/RLR signaling modifier project, primary screen (AID 602276;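 active = inhibition at or above 50% at 10 µM; inactive = inhibition below 50%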;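 note: firefly luciferase from ISG56 promoter only with Renilla not read in this screen; 0% = Sendai virus plus DMSO and 100% = medium plus DMSO without virus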); settings: HEK293 RL24 IRF3 luciferase reporter, at 10 µM, stronger effect = higher value
[8] = TLR3 IRF3 reporter activation blockers – cell-based, poly I:C stimulus, luciferase, 10K MLSCN set, primary screen (AID 602277;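 active = inhibition of the reporter signal at or above 50%; inactive = inhibition below 50%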); settings: HEK293-TLR3 RL24 IRF3 luciferase reporter, at 10 µM, stronger effect = higher value

SMILES | cell count [1] | inhibition [1] | inhibition of aggregation [2] | nuclei count [2] | inhibition [3] | nuclei count [3] | fluorescence slope [4] | NADPH fluorescence slope [5] | slope [6] | inhibition [7] | inhibition [8]
CCOC(=O)C1=C(C)NC(C)=C(C(=O)OCC)C1c1cc(N)ccc1OC(F)F | 181 | -11% (inactive) | 22.6% (inactive) | 83.8% | -12.2% (inactive) | 96.5% | -0.445 (inactive) | 4.3e-05 (inactive) | 0.00592 (inactive) | 8.52% (inactive) | 28.4% (inactive)
COc1cccc(C2=Nn3c(nnc3-c3ccccc3O)SC2)c1 | 436 | 3.4% (inactive) | 2.3% (inactive) | 99.4% | 25.3% (inactive) | 86.4% | -0.312 (inactive) | 2.8e-05 (inactive) | 0.00345 (inactive) | 6.36% (inactive) | 19.2% (inactive)
O=C(Nc1cnn(C23CC4CC(CC(C4)C2)C3)c1)c1cnn2c(C(F)(F)F)cc(-c3ccco3)nc12 | 501 | -8.8% (inactive) | -4.4% (inactive) | 108% | -107% (inactive) | 121% | -0.498 (inactive) | -2.2e-05 (inactive) | 0.00429 (inactive) | 8.99% (inactive) | -44.9% (inactive)
OC(COc1ccccc1)CN1C2=NCCCN2c2ccccc21 (centres undefined) | 295 | 1.6% (inactive) | -3.1% (inactive) | 81.2% | 5.3% (inactive) | 79.2% | -0.608 (inactive) | -4.2e-06 (inactive) | 0.00402 (inactive) | 20% (inactive) | 30.6% (inactive)
COc1cccc(C2CC(=O)Nc3cc4c(cc32)OCCO4)c1OC(C)C (centres undefined) | 556 | 1.9% (inactive) | 7.2% (inactive) | 119% | -18.7% (inactive) | 104% | -0.497 (inactive) | -6e-05 (inactive) | 0.00619 (inactive) | 9.49% (inactive) | 17.8% (inactive)
CCOc1ccc2nc(NC(=O)CSc3nnnn3C3CCCCC3)sc2c1 | 401 | 1.7% (inactive) | -8% (inactive) | 108% | -74.4% (inactive) | 92.8% | -0.393 (inactive) | -3.7e-05 (inactive) | 0.00315 (inactive) | -4.95% (inactive) | -46.7% (inactive)
COCCOC(=O)/C=C1/NC(=O)CS1 | 669 | 5.3% (inactive) | 9.1% (inactive) | 100% | 45.1% (inactive) | 98.3% | -0.606 (inactive) | -1.8e-05 (inactive) | 0.00397 (inactive) | 15.1% (inactive) | 21.6% (inactive)
[O-][n+]1c2ccc3nonc3c2nn1-c1ccccc1Cl | 340 | 8.5% (inactive) | -11.3% (inactive) | 111% | -21.9% (inactive) | 118% | -0.507 (inactive) | -5.7e-05 (inactive) | 0.0043 (inactive) | 0.797% (inactive) | -2.81% (inactive)
O=C1CCNc2cc3ccccc3cc21 | 356 | 2.5% (inactive) | 32.4% (inactive) | 80.4% | 24.1% (inactive) | 99.3% | -0.472 (inactive) | -0.000147 (inactive) | 0.00661 (inactive) | 21.5% (inactive) | 32.3% (inactive)
Cn1c(=O)cc(OCC(=O)NCCCN2CCN(c3cccc(Cl)c3)CC2)c2ccccc21 | 583 | 8% (inactive) | -42.4% (inactive) | 98.2% | -83.7% (inactive) | 128% | -0.514 (inactive) | -1.4e-05 (inactive) | 0.00636 (inactive) | 25% (inactive) | 31.3% (inactive)
COc1ccc(OCC(=O)N2CCN(C(=O)Cc3ccccc3)CC2)cc1 | 616 | -22.3% (inactive) | -1.4% (inactive) | 106% | -14.3% (inactive) | 101% | -0.517 (inactive) | -4.7e-05 (inactive) | 0.00449 (inactive) | -10.1% (inactive) | -7.66% (inactive)
Cn1c(SCC(=O)Nc2ccc3c(c2)oc2ccccc23)nnc1-c1ccccc1 | 403 | -1.1% (inactive) | 4.5% (inactive) | 96.1% | -52.8% (inactive) | 109% | -0.515 (inactive) | -0.000134 (active) | 0.0032 (inactive) | -1.19% (inactive) | -25.5% (inactive)
COc1ccc(C(C(=O)NC2CCCCC2)N2CCC3(CC2)OCCO3)cc1 (centres undefined) | 953 | 1.8% (inactive) | -42.7% (inactive) | 132% | -18.3% (inactive) | 135% | -0.525 (inactive) | -6.1e-05 (inactive) | 0.00579 (inactive) | 31.2% (inactive) | 89.5% (active)
COc1cccc(NC(=O)c2ccco2)c1 | 596 | 5.6% (inactive) | 7% (inactive) | 93.3% | 32.9% (inactive) | 96.1% | -0.401 (inactive) | 6.1e-06 (inactive) | 0.00282 (inactive) | -31.2% (inactive) | -128% (inactive)
